Assay results taken from PubChem BioAssay (NCI).
About 83,000 compounds went through this panel and 20% of them were active in at least one assay; those are over-represented in the sample as a whole.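 In brief: 96-well plates, 48 h treatment, single concentration, percent growth endpoint.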 Active and inactive are the calls of the source. How the source made its calls: active means growth percent below 10; inactive means the rest.

Test system: HL-60(TB) leukemia
Assay: NCI-60 one-dose screen, 48 h (100 = growth as untreated, 0 = no growth, -100 = all killed)
Settings: 10 µM unless noted

SMILES | growth
O=C(CBr)c1ccc(OC(=O)c2ccccc2)cc1 | 95.5% (inactive)
c1csc(-c2cnc3nonc3n2)c1 | 1.96% (active)
COc1cc(-c2nc3nc4sc(C)c(C)c4c(=O)n3[nH]2)cc(OC)c1OC | 80.7% (inactive)
Clc1nc2ccccc2cc1Cn1nnc(Cc2ccccc2)n1 | 87.9% (inactive)
CC1=CSC2=NCCN12 | 97.1% (inactive)
CCOC(=O)c1cc(C(=O)c2ccc(OC)c(OC)c2)n2ccc(/C=C/c3cc[n+](CC(=O)c4ccc(OC)c(OC)c4)cc3)cc12 | 88.6% (inactive)
Nc1ncc(-c2cnn(C3CCNCC3)c2)cc1-c1nc2ccccc2o1 | -55.5% (active)
CC1(C)CC[C@]23CC[C@]4(C)[C@H](CC[C@@H]5[C@@]6(C)CCNCC(C)(C)[C@@H]6CC[C@]54C)[C@H]2[C@H]1OC3 | 23.6% (inactive)
CCCCCCCCN(CCCCCCCC)CC(O)c1cc(Cl)ccc1OC (configuration not stated) | 73.4% (inactive)
COc1cc2c(cc1OCCCN1CCN(CCCOc3cc4c(cc3OC)C(=O)N3CCC[C@H]3C=N4)CC1)C=CC(C)(C)O2 | 10.2% (inactive)
Cn1cnc([N+](=O)[O-])c1/C=C1\Oc2ccc(Br)cc2C1=O | 75.5% (inactive)
CCOC(=O)c1cn2ncnc(Oc3ccc(NC(=O)NC4CC4)c(F)c3)c2c1C | 70.9% (inactive)
O=C1c2ccccc2C(=O)C1c1ccc(Br)cc1 | 105% (inactive)
O=c1[nH]c(Cl)nc2c1cnn2-c1ccccc1 | -2.45% (active)
CCOC(=O)c1c2c(c(C)n1Cc1ccc(OC)cc1)-c1nc(N)ncc1CC2 | 68.8% (inactive)
COc1ccc2c(c1OC)C(=O)O[C@@H]2[C@H]1c2c(c(C#CC#Cc3ccc(F)c(F)c3)c3c(c2OC)OCO3)CCN1C | 76.9% (inactive)
C#C[C@]1(O)CC[C@H]2[C@@H]3CC=C4c5nc(Nc6ncccn6)sc5CC[C@]4(C)[C@H]3CC[C@@]21C | 60.4% (inactive)
Cc1ccc(/C=C2\CN(C(=O)C(Cl)Cl)C/C(=C\c3ccc(C)cc3)C2=O)cc1 | -21% (active)
COC1=CC(=O)C(OC)=C(O)C1=O | 107% (inactive)

SMILES | growth
c1ccc(-n2nnnc2-c2cccc3ccccc23)cc1 | -21.8% (active)
COc1cc(/C=C/C(=O)c2cccc(-n3cc(-c4ccc(Cl)cc4)[nH]c3=O)c2)ccc1O | -19.9% (active)
CNCCCC12CCC(c3ccccc31)c1ccccc12 | 71% (inactive)
CC(C)=CCC[C@](C)(O)[C@H]1CC[C@]2(C)[C@@H]1CC[C@@H]1[C@@]3(C)C/C(=C/c4ccc(Br)cc4)C(=O)C(C)(C)[C@@H]3CC[C@]12C | 92.9% (inactive)
C=C(C)[C@@H]1CC[C@]2(C(=O)N3CCN(C)CC3)CC[C@]3(C)[C@H](CC[C@@H]4[C@@]5(C)CC[C@H](OC(=O)c6ccccc6C(=O)O)C(C)(C)[C@@H]5CC[C@]43C)[C@@H]12 | 106% (inactive)
CNC(=O)c1[nH]cc(-c2ccccc2)c1-c1cc(OC)c2c(c1OC)OCO2 | 93.3% (inactive)
O=c1[nH]c(-c2ccccc2)nc(CN2CCCCC2)c1O | 84.4% (inactive)
Cc1ccc(NC(=O)c2sc3nc(C)c(C(O)c4ccccc4)cc3c2N)cc1 (configuration not stated) | -47.5% (active)
c1ccc2cc(C[n+]3ccn(CCCCCCCCCCCCn4cc[n+](Cc5ccc6ccccc6c5)c4)c3)ccc2c1 | -69.5% (active)
Clc1cc(Cl)cc(Nc2ccc3cc(OCCCN4CCOCC4)ccc3n2)c1 | 26.7% (inactive)
Cc1cccc2c3c(sc12)C(c1ccc(F)cc1)C(C#N)=C(N)O3 (configuration not stated) | -21.8% (active)
COc1ccc(C(=O)C2CC2c2ccc(Cl)cc2)cc1 (configuration not stated) | 14.1% (inactive)
COc1cccc(/C=C/C(=O)c2sc(Nc3ccc(O)cc3)nc2C)c1 | 78.8% (inactive)
Cc1[nH]c2ccc(F)cc2c1CCNC(=O)C1CCN(C(=O)c2ccc(-c3ccccc3)cc2)CC1 | 55.3% (inactive)
O=C(Nc1cccc(Cl)c1)Oc1c(Cl)c(Cl)c(Cl)c(Cl)c1Cl | 101% (inactive)
CCNc1nnc(COc2ccc(CNC(=O)CCCC/C=C/C(C)C)cc2OC)o1 | 98.4% (inactive)
C[C@@H]1C(=O)N(C[C@H](Cc2ccccc2)NC(=O)OCc2ccccc2)[C@]1(Cc1ccccc1)C(=O)OC(C)(C)C | 81.5% (inactive)
Fc1cc2[nH]ncc2c2c3c(c(-c4cn[nH]c4C(F)(F)F)nc12)CCCC3 | -9.67% (active)
